Screen size: about 360,000 compounds; about 7,500 (2.1%) were called active. Roughly 20% stayed inconclusive and do not appear here. This excerpt belongs to a sample that is enriched for actives. Unmarked numbers belong to inactive results. The call rests on the fitted dose curve; in most records, active means well fitted inhibition curve with a large enough effect; inconclusive means small, poorly fitted or top-dose-only effect, or effect the other way; inactive means flat fitted curve, though single readings scatter.
On the % scale 0 is the no-effect control and ±100 the full control effect; potency means the concentration at half of the fitted maximal effect.

The nature of this assay: Nrf2 qHTS screen for inhibitors. Further: nearly all actives have a fitted effect of over 60% in size. As to conditions: A549 ARE-Fluc reporter, luciferase luminescence, 18-24 h; series mostly up to 46 µM; activity change, negative = inhibition: at the top concentration. An excerpt:
NIH Molecular Libraries Probe Production Network [MLPCN]
NIH Chemical Genomics Center [NCGC]
Assay Provider: Shyam Biswal, Johns Hopkins University
Nrf2 is a transcription factor that maintains cellular redox homoestasis and protects cells from xenobiotics. Nrf2 binds to the antioxidant response element (ARE) to induce gene expression of a broad spectrum of genes that encode for antioxidants. […] Finding a small molecule that act as an inhibitor of Nrf2 function would represent a novel therapeutic target that could lead to improvement in survival of patients undergoing chemo- and/or radio- therapy.
This is the Nrf2 activity measured in the luminescent read.
1. Shibata, T., et al., Genetic Alteration of Keap1 Confers Constitutive Nrf2 Activation and Resistance to Chemotherapy in Gallbladder Cancer. Gastroenterology, 2008.
2. Sjoblom, T., et al., The consensus coding sequences of human breast and colorectal cancers. Science, 2006. 314(5797): p. 268-74.
NCGC Assay Protocol Summary:
A concentration-response assay was performed with A549 ARE_Fluc cells which are suspended in 5% FBS OPTI-MEM. Five uL were dispensed into 1536-well white TC-treated plate using the Kalypsys dispenser to achieve a density of 5000 cells/well in all columns except column 1. The plate is incubated at 37deg C at 5% CO2 for 2 hours before 23 nL of compounds are added with the Kalypsys pin tool equipped with a 1,536-pin array containing 10-nL slotted pins (FP1S10, 0.457-mm diameter, 50.8 mm long; V&P Scientific). The control compounds Budesonide and Staurosporine are both added at a concentration of 2mM and Budesonide is also added as a 1:10 titration, starting at 200uM, to achieve dose-response. After an 18-24 hour incubation at 37deg C at 5% CO2, 5ul of medium is added to column 1. Afterwards 1ul of 5x of CellTiter-Fluor (Promega) is added to every well. The plate is then incubated at 37deg C at 5% CO2 for 30 minutes before they are read on the ViewLux (Perkin Elmer) for a fluorescent read Ex=405(10)/Em=525(10) for a 3 second exposure, 2x binning, and high gain. Then 3 uL of 3x BugLite is dispensed into all wells and the plate is incubated at ambient room temperature for 15 minutes. Afterwards another ViewLux read is performed using the clear filter to get a luminescent read with the settings of 40 second exposure, 2x binning, and high gain. Cytotoxicity is assessed through the first fluorescent read and then biochemical activity against Nrf2 is measured in the luminescent read.
Take `OC(CN=c1sc2ccccc2n1CC(O)COc1ccccc1)COc1ccccc1` (centres undefined): the Potency is 23.1 µM (active). For the molecule `COc1cc(C(=O)NC2CCN(C)CC2)ccc1Nc1ncc2c(n1)N(C1CCC(O)CC1)CCC(=O)N2C` (centres undefined), the “activity change, negative = inhibition” value was 5.46%. With `COc1ccc(CC2c3cc(OC)c(OC)cc3CC[N+]2(C)CCC(=O)OCCCCCOC(=O)CC[N+]2(C)CCc3cc(OC)c(OC)cc3C2Cc2ccc(OC)c(OC)c2)cc1OC` (centres undefined), the Potency result is “inactive”. On the same count and under the same terms, for `CSCc1nnc(NC(=O)c2ccc(S(=O)(=O)N3CCCCC3C)cc2)o1` (centres undefined) the value was 20.6 µM (active). Take `COc1cccc(CNc2ncc(-c3ccccc3)n2C)c1`: the “activity change, negative = inhibition” value was 0.973%. On to `CC1=C(C(=O)NC2CC(C)(C)Cc3c2cnn3-c2ccc(C)cc2)OCCO1` (centres undefined), for which the “activity change, negative = inhibition” value is -24%.

As for `Cc1cc(C(=O)OCC(=O)Nc2nnc(C(C)C)s2)c2ccccc2n1`, the “activity change, negative = inhibition” value is -6.29%.

`CC(=O)c1cccc(S(=O)(=O)N2CCC(n3nnc4cc(F)ccc43)CC2)c1`: the “activity change, negative = inhibition” value is -2.65%.

As for `COc1cccc(/C=C/C(=O)OCC(=O)N2CCN(c3ccccc3)CC2)c1`, the “activity change, negative = inhibition” value was -5.53%.

Turning to `O=C(Cc1ccc(NC(=O)C2CCCN(C(=O)CCc3ccccc3)C2)cc1)Nc1ccc(C(=O)N2CCOCC2)cc1` (centres undefined), the “activity change, negative = inhibition” value is 2%. On the same count and under the same terms, for `COc1ccc(-c2cn3c(n2)sc2cc(C(=O)Nc4ccc(F)cc4)ccc23)cc1` the value was -5.23%; for `CN(Cc1cnccn1)C(=O)c1cc(COc2cccc(C(F)(F)F)c2)on1`, 4.98%. Regarding `Cc1ccc(-c2noc(CSc3nnc(-c4ccc(Cl)cc4)n3C)n2)cc1`, the “activity change, negative = inhibition” value was -23.8%.

On to `COc1cccc(NC(=O)c2ccc(S(=O)(=O)N(C)C)cc2)c1`, for which the “activity change, negative = inhibition” value was -11.6%.

For `O=C(CC(O)(C(F)(F)F)C(F)(F)F)Nc1ccc(Cl)c(Cl)c1`, the Potency is 2.91 µM (active). For the molecule `CC(=O)N1c2ccc(S(=O)(=O)N3CCCC(C(=O)NCc4ccc(Cl)cc4)C3)cc2CC1C` (centres undefined), the Potency is 8.2 µM (active).

`O=S(=O)(c1cccc(C(F)(F)F)c1)N1CCN(c2nc(-c3cccs3)nc3ccccc23)CC1`: the “activity change, negative = inhibition” value is -4.82%.

Turning to `C=CCn1c(SCc2cccc(F)c2)nc2cc(C(=O)N3CCC(C(N)=O)CC3)ccc2c1=O`, the “activity change, negative = inhibition” value is 3.26%. On the same count and under the same terms, to `CC(=O)OC1CCC2C3CCC4=C(CC(F)C(=O)C4)C3CCC12C` (centres undefined) belongs -23.5%; to `CCOc1ccc(NC(=O)c2cn(C3CCCCC3)c(=O)c3c2c2ccccc2n3C)cc1`, 13%.

On to `CCCCn1c(SCc2ncc(-c3ccccc3)o2)nc2cc(S(N)(=O)=O)ccc21`, for which the Potency is 14.6 µM (active). Turning to `Cc1nc(SCC(=O)NC2CCCCC2C)c(C#N)c(C)c1C` (centres undefined), the “activity change, negative = inhibition” value is 16.3%. In the case of `O=C(NCCC(=O)N1O[C@@H]2C=C[C@H]1C2)OCC1c2ccccc2-c2ccccc21`, the “activity change, negative = inhibition” value is 12%. Same read-out and setting: for `c1ccc(-c2nc(NCc3ccco3)c3ccccc3n2)cc1` the value was 2.29%; for `CCN1CCN(CCNC(=O)c2ccc(/C=C3/Sc4ccccc4N(Cc4cccc(C)c4)C3=O)cc2)CC1`, 6.25%. With `CC(C)(C)S(=O)(=O)N1Cc2cc(CO)cc(CCO)c2[C@H]1CCO`, the “activity change, negative = inhibition” value was 3.32%. On the same count and under the same terms, to `Cc1cccc(N2O[C@H]3C=CC2CCCC3)n1` belongs 26.1%. Turning to `N#Cc1nc(Cc2cccc3ccccc23)oc1NCc1ccc2c(c1)OCO2`, the “activity change, negative = inhibition” value is -27.6%. With `O=[N+]([O-])c1ccc(NS(=O)(=O)c2ccccc2)c(Cl)c1`, the Potency was 11.6 µM (active).

Take `Cc1cc(-c2ccc(C)c(S(=O)(=O)NC(C)Cc3ccco3)c2)on1` (centres undefined): the Potency is 18.4 µM (active).

For the molecule `Cc1ccc(S(=O)(=O)N2CCC(C(=O)N3CCCCCCC3)CC2)cc1`, the “activity change, negative = inhibition” value was -5.3%.

As for `NC(=O)c1ncn([C@@H]2O[C@H](CNCc3cnc(N4CCOCC4)s3)[C@@H](O)[C@H]2O)n1`, the “activity change, negative = inhibition” value is -1.58%. Still for that read-out and setting: to `Cc1ccc(NC2=C(c3ccc(C(F)(F)F)cc3)C(=O)c3ccccc32)cc1F` belongs -20.5%.

On to `O=C1N(Cc2ccccc2)c2ccc(Cl)cc2C1(O)c1c[nH]c2ccccc12` (centres undefined), for which the “activity change, negative = inhibition” value was 1.03%. The same measure, in the same setting: to `O=C(Nc1nnc(SCc2ccc(Cl)cc2Cl)s1)C1COc2ccccc2O1` (centres undefined) belongs -3.38%; to `COc1ccc(/C=C/C(=O)OCC(=O)N2CCN(S(=O)(=O)c3ccc(C)cc3C)CC2)cc1OC`, 0.413%; to `Cc1cc(C)cc(OCC(=O)Nc2ccc(N3CCOCC3)cc2N2CCOCC2)c1`, -24.6%. Same read-out and setting: to `COc1cccc(-n2cc(C(=O)NCc3cccc(Cl)c3)c3ccccc3c2=O)c1` belongs -15.8%; to `COc1ccccc1-c1noc(CSc2nnc(-c3ccccc3)n2-c2ccc(C)c(C)c2)n1`, -2.74%. On to `COc1cccc(CNC(=O)c2n[nH]c3ccccc23)c1`, for which the “activity change, negative = inhibition” value was -2.22%.

`O=C(NCc1nnc(C(=O)Nc2ccc(C(F)(F)F)cc2Cl)o1)c1ccccc1`: the “activity change, negative = inhibition” value is 13.5%.

Take `O=C(/C=C/c1ccccc1)c1ccccc1O`: the Potency was 3.66 µM (active). Regarding `C#CCOCCOCCOCCNc1nc(N2CCN(C(=O)[C@H](CO)n3cc([C@@H](N)C(C)C)nn3)CC2)nc(N2CCN(C(=O)[C@H](CCC(=O)O)n3cc([C@@H](N)[C@H](C)CC)nn3)CC2)n1`, the “activity change, negative = inhibition” value was 10.7%. The same measure, in the same setting: to `COc1cc2c(cc1OC)C(Cc1cc(OC)c(OC)cc1[N+](=O)[O-])=NCC2` belongs -10.8%. With `COc1cc(OC)c(NC(=O)Cc2ccc(-n3c(C)nc4cccnc43)cc2)cc1Cl`, the “activity change, negative = inhibition” value is -17.2%. Regarding `CC1CCCCN1CC(=O)N1CCCc2c1c(=O)oc1ccc(OCc3ccccc3)cc21` (centres undefined), the “activity change, negative = inhibition” value is -15.1%. With `CCOC(=O)C1CCN(c2ncnc3c2c(-c2ccccc2)cn3-c2ccc(C)cc2)CC1`, the “activity change, negative = inhibition” value was 8.13%.

Take `COC(=O)[C@]1(Cc2ccccc2)N[C@H](CN(C)S(=O)(=O)c2ccc(OC(F)(F)F)cc2)[C@@H]2C(=O)N(C)C(=O)[C@@H]21`: the “activity change, negative = inhibition” value is -14.7%. On the same count and under the same terms, for `C/C=C/c1ccc(OCC(=O)NNC(=O)CN(C)S(=O)(=O)c2ccc(C)cc2)c(OC)c1` the value was 2.15%.

The values are drawn from PubChem BioAssay AID504444 (National Center for Advancing Translational Sciences (NCATS), 2011).
